Laboratory results taken from PubChem BioAssay (NCI).
About 83,000 compounds went through this panel and 20% of them were active in at least one assay; those are over-represented in the sample as a whole.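 Percent growth is the endpoint: 0 to 100 indicates growth inhibition (40 means 60% inhibition), 0 means no net growth, and negative values indicate cell death.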 The source made the active and inactive calls. Rule for the calls: active = growth percent below 10; inactive = the rest.

What was measured:
Test in all cases: NCI-60 one-dose screen, 48 h (100 = growth as untreated, 0 = no growth, -100 = all killed)
Settings in all cases: 10 µM unless noted
NCI/ADR-RES ovarian = test system: NCI/ADR-RES ovarian
T-47D breast = test system: T-47D breast
BT-549 breast = test system: BT-549 breast
MDA-MB-435 melanoma = test system: MDA-MB-435 melanoma
SW-620 colon = test system: SW-620 colon
MCF7 breast = test system: MCF7 breast
HCT-116 colon = test system: HCT-116 colon
HCC-2998 colon = test system: HCC-2998 colon
KM12 colon = test system: KM12 colon

Measured: growth

COc1cc2c(cc1OCc1ccccc1)C(CC(C)C)=[N+](C)CC2
inactive: NCI/ADR-RES ovarian 101% | T-47D breast 58.4% | BT-549 breast 44% | MDA-MB-435 melanoma 96.6% | SW-620 colon 93.7% | MCF7 breast 73.4% | HCT-116 colon 85.2% | HCC-2998 colon 79% | KM12 colon 78.8%

O=C1N[C@@H]2[C@@H](O)[C@@H](O)[C@H](O)C[C@H]2c2cc3c(c(O)c21)OCO3
active: NCI/ADR-RES ovarian 1.95% | T-47D breast -8.46% | BT-549 breast -12.5% | MDA-MB-435 melanoma -42.2% | SW-620 colon -0.0451% | MCF7 breast 1.73% | HCT-116 colon -1.49% | HCC-2998 colon -22.8% | KM12 colon -11.5%

COc1ccc(/C=C/c2cc(OC)c(OC)c(OC)c2)cc1NC(=O)/C=C/c1ccc(F)cc1
inactive: T-47D breast 32.1% | BT-549 breast 35.1% | SW-620 colon 30.5% | MCF7 breast 20.6% | HCT-116 colon 23% | HCC-2998 colon 17.2% | KM12 colon 25%
active: NCI/ADR-RES ovarian -3.74% | MDA-MB-435 melanoma -41.4%

Fc1cccc(NCOOC2(OOCNc3cccc(F)c3)CCCCC2)c1
inactive: NCI/ADR-RES ovarian 77.8% | T-47D breast 86.8% | BT-549 breast 102% | MDA-MB-435 melanoma 101% | SW-620 colon 104% | MCF7 breast 88.8% | HCT-116 colon 87.3% | HCC-2998 colon 105% | KM12 colon 94.6%

CCCCCCCCCCCCNC(c1ccccc1)C(O)c1ccccc1 (configuration not stated)
inactive: NCI/ADR-RES ovarian 68.8% | T-47D breast 70.4% | BT-549 breast 103% | MDA-MB-435 melanoma 91.4% | SW-620 colon 48.1% | MCF7 breast 63.7% | HCT-116 colon 12.2% | HCC-2998 colon 43.1% | KM12 colon 74.9%

CC(C)OC(=O)[C@H](C)NP(=O)(Oc1ccccc1)C1CCCN(O)C1=O (some centres not stated)
inactive: NCI/ADR-RES ovarian 98.4% | T-47D breast 94.5% | BT-549 breast 95% | MDA-MB-435 melanoma 96.1% | SW-620 colon 93.1% | MCF7 breast 94.5% | HCT-116 colon 89.6% | HCC-2998 colon 97.2% | KM12 colon 94.5%

C[C@]12CCc3sc(-c4ccccc4O)nc3C1=CC[C@@H]1[C@@H]2CC[C@]2(C)C(=O)CC[C@@H]12
inactive: NCI/ADR-RES ovarian 106% | T-47D breast 90.1% | BT-549 breast 110% | MDA-MB-435 melanoma 102% | SW-620 colon 103% | MCF7 breast 93.3% | HCT-116 colon 104% | HCC-2998 colon 111% | KM12 colon 107%

COc1ccc(C(O)(C(=O)O)c2ccc(OC)cc2)cc1
inactive: NCI/ADR-RES ovarian 97.8% | T-47D breast 76.4% | BT-549 breast 106% | MDA-MB-435 melanoma 102% | SW-620 colon 95.2% | MCF7 breast 88.6% | HCT-116 colon 83.2% | HCC-2998 colon 90.6% | KM12 colon 87.7%

COc1cc(NCCCN=C(N)N)c2ncccc2c1
active: T-47D breast -0.911% | MCF7 breast -51.3%
inactive: NCI/ADR-RES ovarian 108% | BT-549 breast 65.9% | MDA-MB-435 melanoma 103% | SW-620 colon 92.8% | HCT-116 colon 78.1% | HCC-2998 colon 94.3% | KM12 colon 49.3%

Clc1ccc(CSC(Cn2ccnc2)c2ccc(Cl)cc2Cl)cc1 (configuration not stated)
active: BT-549 breast 4.34% | HCT-116 colon 7.38%
inactive: NCI/ADR-RES ovarian 14.1% | T-47D breast 29.5% | MDA-MB-435 melanoma 31.4% | SW-620 colon 29.2% | MCF7 breast 20.9% | HCC-2998 colon 36.1% | KM12 colon 16.1%

CC1(C)C(C(=O)c2cn(CCCCF)c3ccccc23)C1(C)C
inactive: NCI/ADR-RES ovarian 98.1% | T-47D breast 78.6% | BT-549 breast 100% | MDA-MB-435 melanoma 108% | SW-620 colon 99.1% | MCF7 breast 89% | HCT-116 colon 90.4% | HCC-2998 colon 116% | KM12 colon 102%

Cc1cc(NC(=O)NCc2ccc(N3C(N)=NC(N)=NC3(C)C)cc2)ccc1S(=O)(=O)F
inactive: NCI/ADR-RES ovarian 112% | T-47D breast 59.7% | BT-549 breast 42% | MDA-MB-435 melanoma 32.7% | SW-620 colon 23.9% | MCF7 breast 23.2% | HCT-116 colon 23.3% | KM12 colon 16.2%
active: HCC-2998 colon 5.34%

COC(=O)[C@@]1(C)CC[C@]2(C)CC[C@]3(C)C4=CC(=O)c5c(cc(O)c(O)c5C)[C@]4(C)CC[C@@]3(C)[C@@H]2C1
inactive: NCI/ADR-RES ovarian 63.4% | T-47D breast 54.1% | BT-549 breast 82.1% | MDA-MB-435 melanoma 58.5% | SW-620 colon 60.3% | MCF7 breast 41.9% | HCT-116 colon 31.3% | HCC-2998 colon 76.7% | KM12 colon 50.4%

COC(=O)[C@@H](C)C[C@H](Cc1ccc(F)cc1)NC(=O)c1csc([C@@H](C[C@H](C(C)C)N(C)C(=O)[C@@H](NC(=O)[C@H]2CCCCN2C)C2CC2)OC(C)=O)n1
active: BT-549 breast -0.522% | MDA-MB-435 melanoma -50.1% | HCT-116 colon 3.44%
inactive: NCI/ADR-RES ovarian 76.4% | T-47D breast 60.1% | SW-620 colon 27.2% | MCF7 breast 19.6% | HCC-2998 colon 28.8% | KM12 colon 14%

CC(=O)O[C@H](C[C@H](C(C)C)N(C)C(=O)[C@@H](NC(=O)[C@H]1CCCCN1C)C(C)C)c1nc(C(=O)NC2CCC(C(=O)O)CC2)cs1 (some centres not stated)
active: MDA-MB-435 melanoma -28.9%
inactive: NCI/ADR-RES ovarian 96.8% | T-47D breast 50.4% | BT-549 breast 45.6% | SW-620 colon 32.6% | MCF7 breast 18.5% | HCT-116 colon 34.8% | HCC-2998 colon 83.7% | KM12 colon 39.2%

CN1CCC(c2c[nH]c3ccccc23)C1 (configuration not stated)
inactive: NCI/ADR-RES ovarian 94.5% | T-47D breast 97% | BT-549 breast 110% | MDA-MB-435 melanoma 97.9% | SW-620 colon 104% | MCF7 breast 94.8% | HCT-116 colon 94.2% | HCC-2998 colon 94.1% | KM12 colon 107%

CCCCN1CCCC[C@@H]1C(=O)N[C@H](C(=O)N(C)[C@H](CCc1nc(C(=O)N[C@@H](Cc2ccccc2)C[C@H](C)C(=O)OC)cs1)C(C)C)[C@@H](C)CC
inactive: NCI/ADR-RES ovarian 65.7% | T-47D breast 44.2% | BT-549 breast 36.4% | SW-620 colon 63.7% | MCF7 breast 18.5% | HCT-116 colon 31.6% | HCC-2998 colon 61.7% | KM12 colon 28%
active: MDA-MB-435 melanoma -30%

CC1=C(CCCOC(=O)CN)C2=C(C)C3(CC3)[C@@](C)(O)C(=O)C2=C1
inactive: NCI/ADR-RES ovarian 84.7% | T-47D breast 63.6% | BT-549 breast 65.8% | MDA-MB-435 melanoma 101% | SW-620 colon 91.5% | MCF7 breast 71.1% | HCT-116 colon 71.5% | HCC-2998 colon 85.1% | KM12 colon 100%

COC(=O)[C@@H](C)C[C@H](Cc1ccccc1)NC(=O)c1csc([C@@H](C[C@H](C(C)C)N(C)C(=O)[C@@H](NC(=O)[C@H]2CCCCN2C)C(C)C)OC(C)=O)n1
active: NCI/ADR-RES ovarian 5.63% | BT-549 breast -20.5% | MDA-MB-435 melanoma -54.7% | HCT-116 colon -21.2% | KM12 colon 4.46%
inactive: T-47D breast 54.7% | SW-620 colon 22.9% | MCF7 breast 19.6% | HCC-2998 colon 12.9%

CN1C(=O)C(=Cc2cn(CCCCCCn3c4ccccc4c(=O)c4ccccc43)c3ccccc23)C(=O)N(C)C1=O
inactive: NCI/ADR-RES ovarian 90.7% | T-47D breast 75% | BT-549 breast 91.2% | MDA-MB-435 melanoma 107% | SW-620 colon 103% | MCF7 breast 81.1% | HCT-116 colon 85.5% | HCC-2998 colon 99.4% | KM12 colon 98.7%

Clc1ccc(CO/N=C(\Cn2ccnc2)c2ccc(Cl)cc2Cl)c(Cl)c1
inactive: T-47D breast 101%
active: NCI/ADR-RES ovarian -12.2% | BT-549 breast -44% | MDA-MB-435 melanoma -13.2% | SW-620 colon 8.71% | MCF7 breast 0.337% | HCT-116 colon -79.3% | HCC-2998 colon 3.92% | KM12 colon -1.07%

O=C(O)CNC(=O)C(Cl)(Cl)Cl
inactive: NCI/ADR-RES ovarian 108% | T-47D breast 94.5% | BT-549 breast 103% | MDA-MB-435 melanoma 97.8% | SW-620 colon 94.8% | MCF7 breast 91.1% | HCT-116 colon 107% | HCC-2998 colon 104% | KM12 colon 101%

COc1ccc(S(=O)(=O)N(Cc2ccc3c(c2)C=CC(C)(C)O3)c2ccccc2)cc1OC
inactive: NCI/ADR-RES ovarian 68.7% | T-47D breast 55.1% | BT-549 breast 54% | MDA-MB-435 melanoma 87.3% | SW-620 colon 87.1% | MCF7 breast 50.7% | HCT-116 colon 63% | HCC-2998 colon 73.6% | KM12 colon 88.7%

O=C1C2C(C(=O)[N]1[Hg][c]1cccs1)C1(Cl)C(Cl)=C(Cl)C2(Cl)C1(Cl)Cl (configuration not stated)
inactive: NCI/ADR-RES ovarian 21% | HCC-2998 colon 49.7% | KM12 colon 87.3%
active: T-47D breast -78.5% | BT-549 breast -1.18% | MDA-MB-435 melanoma 7.41% | SW-620 colon -40.4% | MCF7 breast -13.1% | HCT-116 colon -31.9%

C/C=C(\C)C(=O)O[C@@H]1C(O)[C@H]2OC(COC(=O)CCC(=O)CCCCCC[C@H](CCCCC)O[C@@H]3OC(C)[C@H](OC(C)=O)C(O)[C@H]3O2)[C@H]1OC(=O)/C=C/c1ccccc1 (some centres not stated)
inactive: NCI/ADR-RES ovarian 38.5% | BT-549 breast 22.1% | SW-620 colon 24.6% | MCF7 breast 17.6% | HCC-2998 colon 39.3% | KM12 colon 16.4%
active: T-47D breast -6.33% | MDA-MB-435 melanoma 0.295% | HCT-116 colon 8.86%

CC(=O)O[C@H]1C(=O)[C@@]2(C)[C@H]([C@H](OC(=O)c3ccccc3)[C@]3(O)C[C@H](OC(=O)[C@H](OC(=O)OCC4COC(C)(C)O4)[C@@H](NC(=O)c4ccccc4)c4ccccc4)C(C)=C1C3(C)C)[C@]1(OC(C)=O)CO[C@@H]1C[C@@H]2O (some centres not stated)
inactive: NCI/ADR-RES ovarian 91.4% | T-47D breast 40.7% | BT-549 breast 38.2% | SW-620 colon 38.7% | MCF7 breast 18.9% | HCT-116 colon 19.2% | HCC-2998 colon 39.9% | KM12 colon 18.7%
active: MDA-MB-435 melanoma -49.6%

CC(C)(C)N1CC1C#N (configuration not stated)
inactive: NCI/ADR-RES ovarian 106% | T-47D breast 89.3% | BT-549 breast 103% | MDA-MB-435 melanoma 108% | SW-620 colon 103% | MCF7 breast 100% | HCT-116 colon 100% | HCC-2998 colon 98.8% | KM12 colon 99.2%

C/C(=C\c1ccn(-c2ccc(N)c(F)c2)n1)[C@@H]1C[C@@H]2O[C@]2(C)CCC[C@H](C)[C@H](O)[C@@H](C)C(=O)C(C)(C)[C@@H](O)CC(=O)O1
inactive: T-47D breast 38.5% | BT-549 breast 12.2% | SW-620 colon 44.7% | MCF7 breast 16.3% | HCT-116 colon 10.7% | KM12 colon 12.5%
active: NCI/ADR-RES ovarian -3.5% | MDA-MB-435 melanoma -41.1% | HCC-2998 colon 4.73%
